Laboratory results published in PubChem BioAssay (Tox21).
Where “and” joins values, the source holds several entries; their conditions need not be identical. Equal values may be shown once. Records with an inconclusive call do not appear. Calls of active or inactive are those of the source. Unless noted, the call rests on the fitted dose curve; in most records, active means well fitted curve in the direction sought with a large enough effect in the repeat runs; inconclusive means weak or mixed curves; inactive means no such curve, though single readings can be large; an effect the other way counts as inactive or inconclusive.

How the values were obtained:
[1] = qHTS assay for small molecules that induce genotoxicity in human embryonic kidney cells expressing luciferase-tagged ATAD5 (AID 651632); further: nearly all actives have a fitted effect of over 15% in size; further: potency means the concentration at half of the fitted maximal effect
How it was run: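 Luminescence read-out: after 16 hr compound exposure at 37C, ATAD5-luciferase HEK293T cells received Amplite, 30 min RT, then CCD imaging. A rise in signal marks genotoxic stress.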

[2] = qHTS assay for small molecule agonists of the p53 signaling pathway - cell viability (AID 651633; calls by dose curve; further: nearly all actives have a fitted effect of over 30% in size; further: potency means the concentration at half of the fitted maximal effect)
How it was run: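 Viability counter-read: CellTiter-Glo luminescence (30 min, room temperature) in the same p53RE-bla plates. These plates had been exposed to compounds for 16 h at 37 C.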

[3] = qHTS assay for small molecules that induce genotoxicity in human embryonic kidney cells expressing luciferase-tagged ATAD5 - cell viability (AID 651634; calls by dose curve; further: nearly all actives have a fitted effect of over 25% in size; further: potency means the concentration at half of the fitted maximal effect)
How it was run: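 HEK293T ATAD5-luc cells, 2,000/well; compound 15.5 hr, 37C/5% CO2; CellTiter-Fluor 30 min, 37C; fluorescence read.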

[4] = qHTS assay for small molecule disruptors of the mitochondrial membrane potential - cell viability (AID 720634; calls by dose curve; further: nearly all actives have a fitted effect of over 20% in size; further: potency means the concentration at half of the fitted maximal effect)
How it was run: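 Luminescence from CellTiter-Glo (ATP content) gave viability in HepG2 cells, read in the same wells as the MMP dye assay after 1 hr compound exposure at 37 C.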

[5] = qHTS assay for small molecule disruptors of the mitochondrial membrane potential (AID 720635); further: potency means the concentration at half of the fitted maximal effect
How it was run: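 Mitochondrial membrane potential tracked with Mito-MPS dye, red aggregates (ex 540/em 590 nm) against green monomers (ex 490/em 535 nm). Compound treatment 1 hr at 37C, dye 30 min in HepG2.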

[6] = qHTS assay to test for compound auto fluorescence at 590 nm (red) in HepG2 cells (AID 720674)
How it was run: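 1 hr compound incubation on HepG2 cells, 37 C, 5% CO2; plate read ex 540 nm / em 590 nm; intensities reported as Rose Bengal sodium equivalents.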

[7] = qHTS assay to test for compound auto fluorescence at 535 nm (green) in HepG2 cells (AID 720675)
[8] = qHTS assay to test for compound auto fluorescence at 460 nm (blue) in HEK293 cells (AID 720678)
How it was run: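 Auto fluorescence in the blue band was quantified as triamterene equivalency. HEK293 cells were seeded at 2,000/well, dosed after a 4-5 hr attachment, and kept overnight at 37C before the 405/460 nm reading.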

[9] = qHTS assay to test for compound auto fluorescence at 590 nm (red) in HEK293 cells (AID 720679)
How it was run: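 Autofluorescence equivalency to Rose Bengal sodium, 540/590nm, in HEK293 cells exposed overnight to 23 nL compound per well.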

[10] = qHTS assay to test for compound auto fluorescence at 535 nm (green) in HEK293 cells (AID 720680)
[11] = qHTS assay to test for compound auto fluorescence at 460 nm (blue) in HEK293 cell free culture (AID 720681)
How it was run: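 Blue fluorescence (Ex 405/Em 460 nm, triamterene-equivalent) was read immediately after pin transfer of compound or DMSO into medium (DMEM, 10% FBS) without cells.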

[12] = qHTS assay to test for compound auto fluorescence at 535 nm (green) in HEK293 cell free culture (AID 720682)
How it was run: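 No cells present: wells hold DMEM supplemented with 10% FBS, into which compound or vehicle is pinned. Green emission is then recorded (485 nm excitation, 535 nm emission) and scaled to fluorescein.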

[13] = qHTS assay to test for compound auto fluorescence at 590 nm (red) in HEK293 cell free culture (AID 720683)
How it was run: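 Red-channel autofluorescence of compounds in culture medium (DMEM, 10% FBS), no cells, measured at 540/590 nm. Rose Bengal sodium is the reference fluorophore for equivalence.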

[14] = qHTS assay to test for compound auto fluorescence at 590 nm (red) in HepG2 cell free culture (AID 720684)
How it was run: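 Cell-free; medium MEM + 10% FBS; compound or DMSO added by pintool; read Ex 540/Em 590 nm; Rose Bengal sodium as red reference fluorophore.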

[15] = qHTS assay to test for compound auto fluorescence at 460 nm (blue) in HepG2 cell free culture (AID 720685)
How it was run: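 Cell-free plates of MEM plus 10% FBS received 23 nL compound or DMSO vehicle; blue-channel (405/460 nm) intensity scored against triamterene as reference fluorophore.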

[16] = qHTS assay to test for compound auto fluorescence at 535 nm (green) in HepG2 cell free culture (AID 720686)
[17] = qHTS assay to test for compound auto fluorescence at 460 nm (blue) in HepG2 cells (AID 720687)
How it was run: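 Blue-channel autofluorescence (Ex/Em 405/460 nm, triamterene-equivalent) was measured after 1 hr compound exposure at 37 C, 5% CO2. Cells were HepG2, plated overnight at 37 C in MEM plus 10% FBS.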

[18] = biological target: Glucocorticoid receptor (Homo sapiens) (UniProt P04150); assay: qHTS assay to identify small molecule agonists of the glucocorticoid receptor (GR) signaling pathway (AID 720691; active means well fitted activation curve with a large enough effect in the signal ratio in the repeat runs, not every such curve was filed as active; the % refers to the signal ratio)
Chain of Glucocorticoid receptor (Homo sapiens) (P04150 whole entry, looked up): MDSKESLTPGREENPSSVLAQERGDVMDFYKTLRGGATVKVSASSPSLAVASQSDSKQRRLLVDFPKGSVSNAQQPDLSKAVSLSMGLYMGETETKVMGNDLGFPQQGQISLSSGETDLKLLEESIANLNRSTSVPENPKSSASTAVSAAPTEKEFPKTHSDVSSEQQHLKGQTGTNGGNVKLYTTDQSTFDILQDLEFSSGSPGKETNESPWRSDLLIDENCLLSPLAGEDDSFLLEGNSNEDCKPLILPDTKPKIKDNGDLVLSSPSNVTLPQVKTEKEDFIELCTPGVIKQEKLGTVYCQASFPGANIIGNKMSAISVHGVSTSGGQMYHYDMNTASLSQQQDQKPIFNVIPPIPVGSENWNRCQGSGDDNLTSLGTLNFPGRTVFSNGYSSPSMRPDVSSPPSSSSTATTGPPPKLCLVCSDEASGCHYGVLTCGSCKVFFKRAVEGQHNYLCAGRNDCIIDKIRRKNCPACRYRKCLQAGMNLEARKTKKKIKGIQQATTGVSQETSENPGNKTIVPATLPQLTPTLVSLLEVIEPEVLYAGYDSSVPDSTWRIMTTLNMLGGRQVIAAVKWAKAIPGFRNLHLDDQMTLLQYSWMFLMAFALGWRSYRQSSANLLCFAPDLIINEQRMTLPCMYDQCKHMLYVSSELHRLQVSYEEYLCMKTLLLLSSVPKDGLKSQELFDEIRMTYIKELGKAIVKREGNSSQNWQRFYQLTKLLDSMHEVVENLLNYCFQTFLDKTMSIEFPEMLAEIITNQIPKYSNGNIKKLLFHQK
How it was run: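 HeLa GR-bla reporter line; cells pre-incubated 4 h, compound in DMSO 18 h at 37 C; LiveBLAzer B/G FRET substrate 2 h RT; fluorescence intensity read-out.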

[19] = qHTS assay for small molecule agonists of the p53 signaling pathway (AID 651631; calls by dose curve; further: nearly all actives have a fitted effect of over 15% in size; further: potency means the concentration at half of the fitted maximal effect)
How it was run: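 Agonist mode screen using a stably integrated beta-lactamase gene under p53 response elements in HCT-116 cells. Compound exposure lasts 16 h at 37 °C; fluorescence intensity is measured following 2 h FRET substrate loading.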

[20] = biological target: Glucocorticoid receptor (Homo sapiens) (UniProt P04150); assay: qHTS assay to identify small molecule antagonists of the glucocorticoid receptor (GR) signaling pathway (AID 720692; active means well fitted inhibition curve with a large enough effect in the signal ratio in the repeat runs, not every such curve was filed as active; the % refers to the signal ratio; further: potency means the concentration at half of the fitted maximal effect)
How it was run: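 Read-out: beta-lactamase FRET substrate fluorescence, 2 h at room temperature, in HeLa cells stably carrying a GRE-driven bla reporter. Compounds were co-incubated with 5 nM dexamethasone agonist (final) for 18 h at 37 C.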
On the % scale 0 is the no-effect control and ±100 the full control effect.

C=CCC1=C(C)C(OC(=O)C2C(C=C(C)C)C2(C)C)CC1=O (stereo not given)
active: Potency [2] 64.8 µM | Potency [4] 11.5 µM | Potency [5] 5.78 µM
inactive: Potency [1] | Potency [3] | outcome [6] | outcome [7] | Potency [8] | outcome [9] | outcome [10] | Potency [11] | outcome [12] | outcome [13] | outcome [14] | Potency [15] | outcome [16] | Potency [17] | Potency [18]

CCC(C)c1cc([N+](=O)[O-])cc([N+](=O)[O-])c1OC(=O)C=C(C)C (stereo not given)
active: Potency [19] 12.2 µM | Potency [3] 30.6 µM | Potency [20] 19.5 µM
inactive: Potency [1] | outcome [6] | outcome [7] | Potency [8] | outcome [9] | outcome [10] | Potency [11] | outcome [12] | outcome [13] | outcome [14] | Potency [15] | outcome [16] | Potency [17] | Potency [18]

CC(=O)/C=C/c1ccc2c(c1)OCO2
active: Potency [19] 30.8 µM
inactive: Potency [1] | Potency [2] | Potency [4] | Potency [5] | outcome [6] | outcome [7] | Potency [8] | outcome [10] | Potency [11] | outcome [12] | outcome [13] | outcome [14] | Potency [15] | outcome [16] | Potency [17] | Potency [18]

N#CSCSC#N
active: Potency [19] 5.57 µM and 10.8 µM | Potency [1] 19.8 µM and 30.3 µM | Potency [2] 62.5 µM and 60.5 µM | Potency [5] 62.5 µM and 48.1 µM
inactive: outcome [6] | outcome [7] | Potency [8] | outcome [9] | outcome [10] | Potency [11] | outcome [12] | outcome [14] | Potency [15] | outcome [16] | Potency [17]

[Cl][Sb]([Cl])[Cl]
active: Potency [19] 34.4 µM
inactive: Potency [2] | Potency [4] | outcome [6] | outcome [7] | Potency [8] | outcome [9] | outcome [10] | Potency [11] | outcome [12] | outcome [13] | outcome [14] | Potency [15] | outcome [16] | Potency [17]

Clc1ccc(COC(Cn2ccnc2)c2ccc(Cl)cc2Cl)cc1 (stereo not given)
active: Potency [2] 29.8 µM and 27.2 µM | Potency [3] 26.6 µM | Potency [4] 26.6 µM | Potency [5] 18.8 µM and 45.3 µM and 54.3 µM
inactive: Potency [1] | outcome [6] | outcome [7] | Potency [8] | outcome [9] | outcome [10] | Potency [11] | outcome [12] | outcome [13] | outcome [14] | Potency [15] | outcome [16] | Potency [17]

N#CNC#N
inactive: Potency [19] | Potency [2] | Potency [3] | Potency [4] | outcome [6] | outcome [7] | Potency [8] | outcome [10] | Potency [11] | outcome [12] | outcome [14] | Potency [15] | outcome [16] | Potency [17] | Potency [18] | Potency [20]

CCCCCCCCCCCCCCCC[n+]1ccccc1
active: Potency [19] 26.6 µM and 71.7 µM | Potency [2] 67.6 µM [middle of 4 runs] | Potency [4] 63.9 µM and 60.3 µM | Potency [5] 24.3 µM [middle of 4 runs]
inactive: Potency [1] | outcome [6] | outcome [7] | Potency [8] | outcome [10] | Potency [11] | outcome [12] | outcome [14] | Potency [15] | outcome [16] | Potency [17]

CCCOCC(=Nc1ccc(Cl)cc1C(F)(F)F)n1ccnc1
inactive: Potency [1] | outcome [6] | outcome [7] | Potency [8] | outcome [9] | outcome [10] | Potency [11] | outcome [12] | outcome [13] | outcome [14] | Potency [15] | outcome [16] | Potency [17]
active: Potency [2] 24.3 µM | Potency [3] 61.1 µM | Potency [4] 30.6 µM | Potency [5] 6.11 µM

C[C@@H]1O[C@@H](O[C@@H]2C=C3CC[C@@H]4[C@H](CC[C@]5(C)[C@@H](c6ccc(=O)oc6)CC[C@]45O)[C@@]3(C)CC2)[C@H](O)[C@H](O)[C@H]1O
active: Potency [2] 0.0072 µM | Potency [3] 0.0227 µM | Potency [5] 0.0639 µM | Potency [20] 0.0574 µM
inactive: Potency [1] | Potency [4] | fluorescence, relative to Rose Bengal [6] 0.222% [at 18.6 µM] | fluorescence, % of fluorescein control [7] -0.0054% [at 18.6 µM] | fluorescence, % of triamterene [8] 0.167% [at 18.6 µM] | fluorescence, % of fluorescent control [9] -0.104% [at 18.6 µM] | fluorescence, % of fluorescein [10] 0.0243% [at 18.6 µM] | fluorescence, % of fluorescent control [11] 0.328% [at 18.6 µM] | activity change [12] 0.0268% [at 18.6 µM] | fluorescence, % of fluorescent control [13] -0.024% [at 18.6 µM] | fluorescence, % of Rose Bengal [14] -0.272% [at 18.6 µM] | fluorescence, % of fluorescent control [15] 0.14% [at 18.6 µM] | fluorescence, % of fluorescein control [16] -0.0466% [at 18.6 µM] | fluorescence, % of fluorescent control [17] 0.187% [at 18.6 µM] | Potency [18]

CC(=O)OC1(c2ccccc2)CCN(CCc2ccccc2)CC1
inactive: Potency [19] | Potency [1] | Potency [2] | Potency [4] | outcome [6] | outcome [7] | Potency [8] | outcome [9] | outcome [10] | Potency [11] | outcome [12] | outcome [13] | outcome [14] | Potency [15] | outcome [16] | Potency [17]

BrCBr
inactive: Potency [19] | Potency [2] | Potency [4] | Potency [5] | outcome [6] | outcome [7] | Potency [8] | outcome [9] | outcome [10] | Potency [11] | outcome [12] | outcome [13] | outcome [14] | Potency [15] | outcome [16] | Potency [17] | Potency [18]

ClC1=C(Cl)C2(Cl)C3C(Cl)C(Cl)CC3C1(Cl)C2(Cl)Cl (stereo not given)
inactive: Potency [1] | Potency [3] | Potency [4] | outcome [6] | outcome [7] | Potency [8] | outcome [9] | outcome [10] | Potency [11] | outcome [12] | outcome [13] | outcome [14] | Potency [15] | outcome [16] | Potency [17]
active: Potency [2] 54.3 µM and 61.1 µM | Potency [5] 7.67 µM and 13.7 µM

C[C@H]1O[C@@H](O[C@H]2[C@@H](O)C[C@H](O[C@H]3[C@@H](O)C[C@H](O[C@H]4CC[C@@]5(C)[C@H](CC[C@@H]6[C@@H]5CC[C@]5(C)[C@@H](C7=CC(=O)OC7)CC[C@]65O)C4)O[C@@H]3C)O[C@@H]2C)C[C@H](O)[C@@H]1O
active: Potency [2] 47.3 nM and 12.3 nM | Potency [3] 53.1 nM and 30.8 nM | Potency [5] 119 nM and 97.5 nM | Potency [20] 0.425 µM
inactive: Potency [1] | Potency [4] | outcome [6] | outcome [7] | Potency [8] | outcome [9] | outcome [10] | Potency [11] | outcome [12] | outcome [13] | outcome [14] | Potency [15] | outcome [16] | Potency [17] | Potency [18]
